The list is not random: actives were taken first. Their share in the collection is about 2.7%.
Peg3 promoter: Peg3 promoter-driven luciferase inhibitors, primary screen, cell-based, HeLa, luciferase luminescence | HeLa PEG-Prom luciferase reporter, overnight | actives 1.7% (n = 360,000) | inhibition, % at 20 µM | AID 588405, 2011;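 active = inhibition of at least 50% at 20 µM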
MITF TRPM1 inh: inhibitors of MITF-dependent TRPM1 promoter reporter, primary screen, cell-based, SK-MEL-5, single point, luciferase; SK-MEL-5 TRPM1 promoter luciferase, 24 h; actives 0.83% (n = 330,000); inhibition, % at 12.5 µM;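 active = mean inhibition across replicates of 60% or more, whatever share of single replicates reaches that level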
Shn3 inh set2: reduction of Shn3 3'UTR firefly luciferase signal, primary screen, Schnurri-3 inhibitor project, cell-based, Clone20 osteoblasts, set 2. Clone20 osteoblast Shn3 3'UTR firefly luciferase, 24 h. inhibition, % at 12.5 µM. actives 0.52% (n = 360,000). AID 588674, 2011;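 active = mean inhibition of at least 75% with every replicate also reaching 75%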;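 note: 0% = median of neutral control wells and 100% = pilot-screen positive control compound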
KKLEB cytotox: cytotoxicity in KKLEB CF airway cells, primary screen, cytotoxicity control for CF NF-kB inhibitor project, cell-based, uHTS, fluorescence assay plates | KKLEB CF airway cells viability, ATPlite luminescence, overnight; hits give low values; cells stimulated with P. aeruginosa culture filtrate | activity change (cytotoxicity), % at 5 µM | actives 0.36% (n = 360,000);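 active = corrected activity change at or below -50% at 5 µM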
HIF-2a inh: HIF-2a reporter inhibitors, primary screen, luminescence, 786-0 RCC cells; inhibition, % at 18.8 µM; actives 0.72% (n = 360,000); 786-0 RCC cells HIF-2a reporter, luciferase luminescence, overnight; AID 624352, 2012;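 active = inhibition of the luminescence signal of 40% or more relative to plate controls, in a single-dose primary screen at 18.75 µM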
CF NFkB block: inhibitors of PAF-induced NF-kB signaling, primary screen, cell-based, GFP fluorescence, uHTS | KKLEB NF-kB-GFP reporter, GFP fluorescence overnight | inhibition, % at 5 µM | actives 0.86% (n = 360,000) | AID 588850, 2011;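 active = at least 50% inhibition at 5 µM, scaled per plate between neutral and stimulator controls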;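 note: PAF is a Pseudomonas aeruginosa culture filtrate used as stimulus; plate controls were PAF-stimulated DMSO wells for no effect and unstimulated DMSO wells for full effect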
CF NFkB conf: inhibitors of PAF-induced NF-kB signaling, retest, confirmation, cell-based, GFP fluorescence, single concentration; shares compounds with CF NFkB block; KKLEB CF airway cells, overnight; inhibition, % at 5 µM; actives 64% (n = 1,300); AID 602472, 2012; in the data active = inhibition above about 40%;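 note: stimulus PAF is a Pseudomonas aeruginosa filtrate and not platelet activating factor; plate controls were DMSO wells with stimulus for no effect and unstimulated DMSO wells for full effect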
Active calls of the source: *; ? = inconclusive; nt = not tested or not shown; ! = not active in a repeat.

SMILES	Peg3 promoter	MITF TRPM1 inh	Shn3 inh set2	KKLEB cytotox	HIF-2a inh	CF NFkB block	CF NFkB conf
c1ccc(COc2cccc(-c3cc4nc(NCc5cccs5)ccn4n3)c2)cc1	-153	nt	-3	-9	-259	-28	nt
Fc1cccc(Cl)c1/C=N/Nc1c(Cl)cncc1Cl	-60	-20	1	-13	-95	53*	67*
Cc1nc([N+](=O)[O-])c(Br)n1CC(=O)c1ccc(Br)cc1	38	32	36	-42	35	53*	11
COc1cc(Br)cc(/C=C/c2ccc3cccc(O)c3n2)c1OC	-8	23	1	-5	-7	-24	nt
CC1(C(=O)Nc2ccc(Cl)cc2)Cc2c(-c3cccc(C(F)(F)F)c3)ccnc2O1 (stereo unspecified)	25	nt	-3	-1	8	2	nt
COc1cccc(N2CCN(c3nc(-c4ccccc4C)cc(=O)[nH]3)CC2)c1	104*	-3	-85	-6	-53	67*	39
Cc1ccc(C(=O)Nc2cccc(C(F)(F)F)c2)cc1Nc1cnccn1	-3	5	12	0	1	51*	43*
O=c1cc[nH]c2ccc(Cl)cc12	7	nt	-92	-23	0	-7	nt
CCC(C)Nc1nc(N)c([N+](=O)[O-])c(Nc2cc(OC)ccc2OC)n1 (stereo unspecified)	47	5	5	-21	22	38	nt
CC12CCC(=O)C=C1CCC1C2C(=O)CC2(C)C1CC[C@]2(O)C(=O)CO (stereo partly specified)	-10	-2	7	-9	11	5	nt
O=C1N=c2ccccc2=C1c1sc(=S)n(-c2ccc(O)cc2)c1O	20	19	-2	-16	20	21	nt
O=C(Nc1ccc(Cl)cc1)Nc1cc([N+](=O)[O-])ccc1F	-8	-22	19	2	6	-9	nt
Cc1ccc(-c2nnn3c2nc(Cl)c2ccccc23)cc1	-10	15	-10	0	-94	12	nt
CC(C)(C)OC(=O)NCCCCCNC(=O)c1nc[nH]c1C(=O)NCC(=O)OCc1ccccc1	74*	17	30	-6	0	74*	72*
O=C(Nc1cccc2ccccc12)c1csc([C@@H]2O[C@H](CO)[C@H](O)[C@H](O)[C@H]2O)n1	4	nt	-15	0	7	-29	nt
O=C(CCc1ccc(O)cc1)c1c(O)cc(O)cc1O	1	-7	-15	18	-16	8	nt
COc1ccc(OC)c(NC(=O)C2(C)CCN2Cc2ccsc2)c1 (stereo unspecified)	6	nt	1	4	6	15	nt
CCCCN1C(=O)C(CC(=O)NCc2cccc3ccccc23)CC(C(=O)N(C(C)C)C(C)C)=C1C (stereo unspecified)	nt	nt	nt	nt	5	nt	nt
CCOC(=O)c1[nH]c2c(c1C)C(=O)CC(c1ccco1)C2 (stereo unspecified)	-27	21	11	-19	10	57*	80*
CC(C)(C)S(=O)N1Cc2cc(C(=O)N3CCc4ccccc4C3)nc(-c3cccc(-c4cccnc4)c3)c2[C@@H]1CCO (stereo partly specified)	-15	nt	9	-15	8	8	nt
CCOC(=O)c1c(C)[nH]c(C)c1C(=O)CSc1nc2ccccc2c(=O)n1-c1ccc(CC)cc1	44	12	90*	-19	-11	56*	37
O=C(Nc1ccccc1)c1c(F)c(F)c(F)c(F)c1F	-21	11	-2	-8	9	6	nt
c1ccc(CNc2ncnc3ccccc23)cc1	7	5	84	-12	4	50*!	41*
COc1cccc(C(C)(O)c2nc(-c3cccc(C#N)c3)cs2)c1 (stereo unspecified)	12	nt	-5	-8	8	46	nt
COc1ccc(C(=O)N[C@H](C(=O)Nc2nc3ccccc3[nH]2)C(C)C)cc1	-183	1	-24	-19	-186	55*	78*
SMILES	Peg3 promoter	MITF TRPM1 inh	Shn3 inh set2	KKLEB cytotox	HIF-2a inh	CF NFkB block	CF NFkB conf
Cc1ccc(/C=[N+](\[O-])c2ccc(N(C)C)cc2)c2nsnc12	-158	7	?	-24	21	68*	-68
O=c1oc2ccc(Br)cc2cc1S(=O)(=O)c1ccc(F)cc1	50*	9	-7	-7	-21	58*	22
CC1(C)OC2CC3C4CCC5=CC(=O)C=CC5(C)C4(F)C(O)CC3(C)C2(C(=O)CO)O1 (stereo unspecified)	-3	nt	9	13	22	67*	9
C[C@]12CCC(=O)C=C1CC[C@@H]1[C@@H]2CC[C@@]2(C)[C@H]1CC[C@]2(O)C(=O)CO	-11	-8	29	-3	9	22	nt
CC1=CC(C)(C)Nc2ccc(C)cc21	7	-8	-16	2	6	6	nt
Cn1cc([N+](=O)[O-])c(C(=O)Nc2ccc(-c3nc4ccccc4o3)cc2)n1	51*	49	7	-36	-35	68*	-87
CC(C)OC(=O)c1cccc(C(=O)Nc2cccc(NC(=O)c3cccc(C(=O)OC(C)C)n3)n2)n1	46	0	28	-4	12	57*	62*
CC(C)=CCSc1nnc([C@@H](NC(=O)OC(C)(C)C)C(C)C)o1	2	-5	24	8	6	-1	nt
O=C(Nc1ccc([N+](=O)[O-])cc1)Nc1ccc(Cl)cc1F	-51	-7	71	-31	-112	52*	46*
CCN1CCN(Cc2ccc(NC(=O)c3ccc(C)c(NC(=O)c4cccc5[nH]ccc45)c3)cc2C(F)(F)F)CC1	42	4	49	-15	-23	54*!	49*
CNC(=O)c1ccc(NC(=O)C2CCN(c3ncnc4sc(C)c(C)c34)CC2)cc1	22	-22	26	-18	35	60*	60*
CCN1CCN(c2ccc(S(=O)(=O)N3CCCCC3)cc2NC(=O)Cc2ccccc2)CC1	16	4	-18	-48	4	57*	18
COc1ccc(-c2cc(C(F)(F)F)nc(S(=O)(=O)CCCC(=O)Nc3cccnc3Cl)n2)cc1OC	106*	79*	96*	-41	-21	93*	88*
COc1ccc(C)c2sc(N(CCN(C)C)C(=O)/C=C/c3cccs3)nc12	50*	88*	-16	-35	8	56*	9
N=C1N(c2ccccc2)C(=S)C(=Nc2ccccc2)N1c1ccccc1	74*	47	-42	-2	-297	67*	81*

Compound activity from PubChem BioAssay.
